Laboratory results as given in PubChem BioAssay.
Active and inactive are the calls of the source. Unless noted, the rule behind the calls is not given here.

Assays:
[1] = tested on: XIP peptide (Xip251-270) binding; test: small-molecule binders of XIP peptide, primary screen, biochemical, small-molecule microarray, fluorescence 635/667 nm, 0.1 µg/mL protein (AID 1182); conditions: fluorescent protein binding, 635 nm, higher = more signal, called active from +8 up or from −8 down
[2] = tested on: XIP peptide (Xip251-270); test: small-molecule binders of XIP peptide, primary screen, biochemical, small-molecule microarray, fluorescence 635/667 nm, 0.5 µg/mL protein (AID 1183); conditions: small-molecule microarray binding, fluorescence 635 nm; higher = more signal
[3] = Plasmodium falciparum growth inhibition, primary screen, strain 3D7, DAPI fluorescence, 100 nL (AID 1184);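 note: parasites grown inside human red blood cells in medium with human serum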; conditions: P. falciparum 3D7 growth, 3 d, higher = more signal
[4] = target: Homeobox protein Hox-A13 (Mus musculus) (UniProt Q62424); test: inhibitors of HoxA13-DNA binding, primary screen, biochemical, fluorescence polarization, labeled oligonucleotide (AID 1185); conditions: 15 min, higher = more signal, called active from +8 up or from −8 down
Homeobox protein Hox-A13 (Mus musculus), sequence (Q62424 whole entry, looked up): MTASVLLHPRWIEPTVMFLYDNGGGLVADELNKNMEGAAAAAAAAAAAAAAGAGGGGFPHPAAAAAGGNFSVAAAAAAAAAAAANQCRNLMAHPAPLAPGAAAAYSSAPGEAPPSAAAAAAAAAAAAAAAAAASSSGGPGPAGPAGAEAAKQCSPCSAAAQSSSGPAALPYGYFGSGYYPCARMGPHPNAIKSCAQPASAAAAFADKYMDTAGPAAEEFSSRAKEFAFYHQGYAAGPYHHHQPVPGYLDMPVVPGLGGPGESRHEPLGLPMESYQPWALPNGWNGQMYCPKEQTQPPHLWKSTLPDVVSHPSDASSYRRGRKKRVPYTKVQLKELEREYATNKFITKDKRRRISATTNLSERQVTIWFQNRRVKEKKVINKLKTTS

[5] = inhibitors of hydroxyurea-induced Chk1 phosphorylation, primary screen, imaging, HeLa, phospho-Chk1 antibody, percent positive cells (AID 1186); conditions: hydroxyurea-induced phospho-Chk1 immunofluorescence imaging, higher = more signal
[6] = inhibitors of hydroxyurea-induced Chk1 phosphorylation, primary screen, imaging, HeLa, phospho-Chk1 nuclear intensity (AID 1187); conditions: hydroxyurea-induced phospho-Chk1 immunofluorescence imaging, higher = more signal

| Compound | composite z-score [1] | composite z-score [2] | z-score [3] | z-score [4] | z-score [5] | z-score [6] |
| --- | --- | --- | --- | --- | --- | --- |
| COC(=O)[C@@]1(Cc2ccccc2)[C@H]2c3cc(C(=O)N(C)C)n(Cc4ccc(Cl)c(C(F)(F)F)c4)c3C[C@H]2CN1C(=O)c1ccccc1 | 0 (inactive) | 0.485 | -1.47 | -2.73 (inactive) | 0.435 (inactive) | 0.444 (inactive) |
| COC(=O)[C@@]1(Cc2ccc(F)cc2)[C@@H]2C(=CC(=O)[C@H]2CC(=O)C(=O)N2CCCC2)CN1C(=O)c1ccccc1 | 0.47 (inactive) | 0.839 | -1.72 | -4.84 (inactive) | 0.261 (inactive) | 0.278 (inactive) |
| CC[C@@H](O[Si](C#C[Si](C(C)C)(C(C)C)C(C)C)(C(C)C)C(C)C)c1cn(Cc2cccc(Cl)c2)nn1 | 0.242 (inactive) | -0.0319 | 0.163 | 0.335 (inactive) | 0.212 (inactive) | -0.0184 (inactive) |
| CCCC[C@@H](O)C1=C(C)Cn2c(=O)n(-c3ccccc3)c(=O)n2[C@H]1CO | -0.387 (inactive) | 0.0389 | 0.0686 | -0.901 (inactive) | -0.522 (inactive) | -0.621 (inactive) |
| COc1ccc(C(O)C2C=CC3C(=O)N(C)C(=O)C3N2Nc2ccccc2)cc1 (stereo not given) | 0.488 (inactive) | 0.592 | -0.142 | -3.64 (inactive) | 0.158 (inactive) | -0.0307 (inactive) |
| CC(C)c1ccc(NN2C(C(O)C3=C[C@H]4C[C@@H](C3)C4(C)C)C=CC3C(=O)N(c4ccccc4)C(=O)C32)cc1 (stereo not given in full) | 1.35 (inactive) | 0.464 | -0.0979 | -2.33 (inactive) | -0.0307 (inactive) | -0.257 (inactive) |
| CCCCN1CC=CC23O[C@@H]4/C=C\CCCOC(=O)C4[C@H]2C(=O)N(CCCCCCO)[C@@H]3C1=O (stereo not given in full) | 0.723 (inactive) | 0.803 | -0.165 | -4.71 (inactive) | -0.624 (inactive) | -0.137 (inactive) |
| COC(=O)[C@@]1(Cc2ccc(F)cc2)[C@H]2c3cc(C(=O)N4CCCC4)n(C[C@H](O)CO)c3C[C@H]2CN1C(=O)c1ccccc1 | 1.17 (inactive) | 0.0592 | -0.534 | -5.57 (inactive) | 0.588 (inactive) | 0.439 (inactive) |
| COCCOC(=O)N1C(=O)[C@@]2(c3cc(C#CCNC(N)=O)ccc31)[C@H](c1ccccc1OCCO)N1[C@H](c3ccccc3)[C@H](c3ccccc3)OC(=O)[C@H]1[C@@H]2C(=O)N1CCCCCCC1 | 0.564 (inactive) | 0.824 | -2.13 | 0.831 (inactive) | -0.0593 (inactive) | -0.191 (inactive) |
| C#CCN(C(=O)OC(C)(C)C)[C@H](CO)c1ccccc1 | -0.235 (inactive) | -0.182 | -0.333 | -3.85 (inactive) | -0.306 (inactive) | -0.368 (inactive) |
| O=C1O[C@H](c2ccccc2)[C@H](c2ccccc2)N2[C@H]1[C@@H](C(=O)Nc1nc3ccccc3s1)[C@]1(C(=O)Nc3ccccc31)[C@H]2c1ccccc1OCCO | 1.18 (inactive) | 0.758 | -1.08 | 2 (inactive) | 0.153 (inactive) | 0.65 (inactive) |
| COc1ccc(C(O)C2C=CC3C(=O)N(c4ccccc4)C(=O)C3N2Nc2ccccc2F)c2ccccc12 (stereo not given) | 1.56 (inactive) | 0.795 | 0.482 | -3.14 (inactive) | 0.0395 (inactive) | -0.3 (inactive) |
| COC(=O)[C@@]1(Cc2ccc(F)cc2)[C@H]2c3cc(C(=O)N(C)C)n(Cc4ccsc4Br)c3C[C@H]2CN1C(=O)c1ccccc1 | 1.29 (inactive) | 0.102 | -1.75 | -5.36 (inactive) | -0.219 (inactive) | -1.12 (inactive) |
| [N-]=[N+]=NCc1ccccc1[C@H]1OC(c2ccc(OCCCO)cc2)=N[C@@]1(Cc1ccccc1N=[N+]=[N-])C(=O)O | 0.107 (inactive) | 0.76 | 0.58 | -4.41 (inactive) | -0.0666 (inactive) | 0.194 (inactive) |
| CN(C)CCCCCCNC(=O)[C@@H]1C[C@@H]2C(=O)N[C@@H](CCCC[N+](C)(C)C)C(=O)N2[C@@H]1c1cccc(OCCO)c1 | 0.877 (inactive) | -0.0938 | -0.143 | -1.8 (inactive) | 0.559 (inactive) | 0.952 (inactive) |
| C[C@]1(C(=O)NC2CC2)c2ccccc2C(=O)N(Cc2cc(F)cc(C(F)(F)F)c2)[C@H]1c1ccc(CO)cc1 | 0.431 (inactive) | 0.883 | 0.0713 | -3.51 (inactive) | 0.361 (inactive) | 0.529 (inactive) |
| C=CCNC(=O)[C@H]1[C@@H]2C(=O)O[C@@H](c3ccccc3)[C@@H](c3ccccc3)N2[C@@H](c2ccc(O)cc2)[C@]12C(=O)Nc1ccccc12 | -0.067 (inactive) | 0.821 | 0.478 | -3.97 (inactive) | 0.0866 (inactive) | 0.432 (inactive) |
| CC(C)[Si](C#Cc1ccccc1)(O[C@H](c1ccccc1)c1cn(Cc2ccccc2)nn1)C(C)C | 0.0554 (inactive) | 0.877 | -1.18 | -1.11 (inactive) | 0.0998 (inactive) | 0.124 (inactive) |

| Compound | composite z-score [1] | composite z-score [2] | z-score [3] | z-score [4] | z-score [5] | z-score [6] |
| --- | --- | --- | --- | --- | --- | --- |
| CC(C)c1ccc(NN2C(C(O)C(C)c3ccccc3)C=CC3C(=O)N(c4ccccc4)C(=O)C32)cc1 (stereo not given) | 2.17 (inactive) | 0.77 | -0.119 | -2.2 (inactive) | 0.545 (inactive) | 0.739 (inactive) |
| C=CC[C@H](OC(=O)Nc1ccc(SC)cc1)c1ccc(O)c(F)c1 | 1.07 (inactive) | -0.193 | -0.249 | -0.845 (inactive) | 0.355 (inactive) | 0.417 (inactive) |
| C[C@]12C(=O)N(CCO)[C@@H]3C(=O)N(c4ccc(Cl)cc4)CC=CC31O[C@@H]1/C=C\CCCOC(=O)C12 (stereo not given in full) | -0.0502 (inactive) | 0.913 | -1.39 | -3.46 (inactive) | 0.245 (inactive) | 0.129 (inactive) |
| C=C(C(=O)CC[C@@H](OC(=O)c1cccnc1)c1cccc(OCCO)c1)C(C)C | -0.0726 (inactive) | 0.61 | -2.56 | -3.51 (inactive) | -0.361 (inactive) | 0.519 (inactive) |
| COC(=O)C1=CC(CCCO)=CC(c2ccc(CN3CCCC3)cc2)N(C)C=C1C(=O)OC (stereo not given) | 0.736 (inactive) | 0.873 | 0.34 | -6.09 (inactive) | -0.118 (inactive) | -0.428 (inactive) |
| COC(=O)C1(CC(C)C)C=C2C(=C(C)C(=O)C2C)CN1 (stereo not given) | -0.583 (inactive) | 0.992 | 0.51 | -4.02 (inactive) | 0.886 (inactive) | 0.911 (inactive) |
| CC(C)[Si]1(C(C)C)OCc2cc(-c3ccc(-c4ccc(Cl)c(Cl)c4)o3)nc(-c3ccc(Oc4ccccc4)cc3)c21 | 0.146 (inactive) | 0.548 | -0.497 | -1.74 (inactive) | 0.0415 (inactive) | -0.0792 (inactive) |
| O=C1OCC=C[C@H]2OC34C=CCN(Cn5nnc6ccccc65)C(=O)[C@H]3N(CCO)C(=O)[C@@H]4[C@@H]12 (stereo not given in full) | -0.149 (inactive) | -0.884 | 1.12 | -4.12 (inactive) | -0.743 (inactive) | -0.287 (inactive) |
| CC(C)(C)OC(=O)CC[C@]1(C(N)=O)N=C(c2ccc(OCCCO)cc2)O[C@H]1c1ccccc1N=[N+]=[N-] | 0.466 (inactive) | 0.351 | 0.129 | -6.52 (inactive) | -0.373 (inactive) | -0.285 (inactive) |
| COC(=O)C1=CC(c2ccc(CO)cc2)=CC(C2CC2)N(Cc2cc3c(cc2Br)OCO3)C=C1C(=O)OC (stereo not given) | 1.59 (inactive) | 0.859 | -2.29 | -5.19 (inactive) | 0.0404 (inactive) | -0.0211 (inactive) |
| CC(C)C[C@@H]1NC(=O)[C@@H]2C[C@H](C(=O)NCCCCCNC(=O)CS)[C@H](c3ccc(O)cc3)N2C1=O | 0.741 (inactive) | 0.56 | -1.13 | -0.472 (inactive) | 0.581 (inactive) | 0.313 (inactive) |
| COc1ccc(NN2C(C(O)c3ccccc3)C=CC3C(=O)N(C4CCCCC4)C(=O)C32)cc1 (stereo not given) | 0.387 (inactive) | 0.745 | -1.08 | -4.8 (inactive) | 0.329 (inactive) | 0.711 (inactive) |
| CCOC(=O)C[C@H]1[C@H](OC(=O)c2cc3ccccc3oc2=O)[C@@H](NC(=O)Cc2ccc(OC)cc2)c2cc(OCCCO)ccc2N1C(=O)Cc1ccc(OC)cc1 | -0.0664 (inactive) | 0.0609 | -0.912 | -5.1 (inactive) | 0.212 (inactive) | 0.199 (inactive) |
| CO[C@H]1O[C@H](CO)[C@@H](OC(=O)Nc2ccccc2)[C@@H]2OC(=O)[C@@H](Cc3ccccc3)C/C=C/C[C@H](Cc3ccccc3)C(=O)O[C@@H]12 | 0.0585 (inactive) | 0.455 | 0.232 | -0.539 (inactive) | -0.741 (inactive) | -0.467 (inactive) |
| CCCCN1CC=CC23O[C@@H]4C=CCCOC(=O)C4[C@H]2C(=O)N(CCO)[C@@H]3C1=O (stereo not given in full) | 0.61 (inactive) | 0.485 | 0.211 | -4.53 (inactive) | -0.307 (inactive) | -0.815 (inactive) |
| C=C(COC)C(=O)CC[C@H](OC(C)=O)c1ccc(CO)o1 | -0.153 (inactive) | 0.626 | -0.689 | -4.72 (inactive) | -0.707 (inactive) | -0.842 (inactive) |
| [N-]=[N+]=NCc1ccccc1C[C@]1(C(=O)N2CCCCC2)COC(c2ccc(OCCCO)cc2)=N1 | -0.061 (inactive) | 0.652 | -2.29 | -6.04 (inactive) | -0.749 (inactive) | -0.928 (inactive) |
